Only some compounds are listed: those with a hit (about 2.8% of all), similar ones and a draw of the others.
EWS-Fli inh = EWS/Fli-driven NR0B1 reporter inhibitors, primary screen, A673 cells, NR0B1 luciferase, luminescence, MLPCN library | AID 651661, 2012 | actives 0.67% (n = 350,000) | inhibition, % at 12.6 µM | viability-normalised;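 active means mean inhibition of at least 50% after viability correction, with every replicate also passing that limit; inconclusive means mean reaches 50% but only one of two replicates passes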;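 further: firefly luciferase signal divided by Alamar Blue viability fluorescence both relative to DMSO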
TWEAK-Fn14 inh = inhibitors of TWEAK-Fn14 signaling, primary screen, luciferase reporter cells, uHTS | actives 2% (n = 360,000) | TWEAK-stimulated Fn14 reporter cells, luciferase luminescence, 8 h | AID 1159606, 2016 | inhibition, % at 10 µM; in the data active means inhibition above about 50%
LGR2 antag = inhibitors of bursicon-induced LGR2 CRE-luciferase signal, primary screen, cell-based, HEK293, CRE-luciferase reporter, bursicon stimulation | actives 0.35% (n = 380,000) | bursicon-stimulated, 4 h | Drosophila bursicon receptor LGR2 (rickets) | inhibition, % at 9.99 µM;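 active means drop in luminescence signal, shown as inhibition above about 50% in the replicate tests, limit read from the data, passing the limit was not always enough; inconclusive means probably only some replicates passing the limit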;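 further: agonist challenge used bursicon conditioned medium at about half maximal strength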
PAX8 reporter = inhibitors of PAX8-driven TPO luciferase reporter, primary screen, RMG-I cells, single concentration; inhibition, % at 12.6 µM; AID 652154, 2013; SteadyGlo, 24 h; actives 1.2% (n = 360,000);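 active means mean replicate inhibition at least 60% with every replicate also reaching 60%; inconclusive means only one of the two criteria is met; inactive means mean below 60% and not all replicates reaching 60%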;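 further: luciferase light reporting Pax8 driven TPO promoter activity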
TROY NFkB inh = inhibitors of TROY-driven NF-kB signaling, primary screen, Q293 LMP1-TROYcd cells, NF-kB luciferase, uHTS; Q293 LMP1-TROYcd NF-kB luciferase reporter, 4 h; actives 0.98% (n = 360,000); AID 1347056, 2019; inhibition, % at 10 µM;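 active means compounds whose plate-normalised and pattern-corrected inhibition of the luciferase reporter signal at the single screening dose is 50% or more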
Hits are given with their value; - = inactive; ? = inconclusive; . = not tested or not shown.

SMILES	EWS-Fli inh	TWEAK-Fn14 inh	LGR2 antag	PAX8 reporter	TROY NFkB inh
Cc1cccc(C)c1N(CC(=O)Nc1cc(Cl)ccc1Oc1ccccc1)S(C)(=O)=O	.	-	.	.	52
Cc1ccc(NC(=O)CN(C)C(=O)Cc2ccc(Cl)c(Cl)c2)cc1	-	-	-	-	-
COc1cccc(-c2ccc3c(c2)[C@H]2[C@H](CCN2S(=O)(=O)c2ccccc2C)[C@H](CO)N3C)c1	-	.	-	-	.
Clc1ccc(C[n+]2cc(-c3ccccc3)n3c2CCCCC3)c(Cl)c1	-	-	-	81.3	-
C[C@@H]1CCCCO[C@@H](CN(C)Cc2ccc3c(c2)OCO3)[C@H](C)CN([C@@H](C)CO)C(=O)c2cc(NC(=O)Nc3ccc(C(F)(F)F)cc3)ccc2O1	-	.	-	88	.
CC1CCc2nc3ccccc3c(C(=O)OCC(=O)NC3CCS(=O)(=O)C3)c2C1 (stereo unspecified)	-	-	-	-	-
C[C@H](CO)N1C[C@H](C)[C@@H](CN(C)C(=O)NC2CCCCC2)Oc2ccc(NC(=O)CCC(F)(F)F)cc2CC1=O	-	.	-	-	.
O=[N+]([O-])c1ccc(O)c2ncccc12	-	-	101	-	-
CCCN1CN(CCc2ccccc2)CNC1=S	.	104	-	-	-
N#C[C@H]1[C@@H](c2ccc(C#Cc3ccc(F)cc3)cc2)[C@H](CO)N1C(=O)Nc1ccc(F)cc1	-	.	-	93.6	.
COc1ccc(NC(C)=O)cc1S(=O)(=O)Nc1ccc2c(c1)OCCO2	-	57	-	-	53
CC(C)NC(=O)N(C)C[C@H]1OCCCC[C@H](C)Oc2ccc(NC(=O)c3ccccc3)cc2C(=O)N([C@@H](C)CO)C[C@@H]1C	.	.	-	-	.
C[C@@H]1CN([C@@H](C)CO)C(=O)c2cc(NC(=O)Nc3ccc(F)cc3)ccc2O[C@@H](C)CCCCO[C@@H]1CN(C)S(=O)(=O)c1cccs1	-	.	-	-	.
C/C=C/c1ccc2c(c1)O[C@H](CN(C)C(=O)c1cccc(F)c1)[C@@H](C)CN([C@H](C)CO)S2(=O)=O	-	.	-	.	.
CNC[C@@H]1Oc2ccc(NC(=O)C3CCCCC3)cc2C(=O)N([C@H](C)CO)C[C@@H]1C	-	.	-	-	.
COC(=O)c1ccc(COc2cccn3c(N(C)C(=O)CCC4CCCC4)c(C)nc23)cc1	-	52	-	-	-
C[C@@H]1CN([C@@H](C)CO)C(=O)Cc2cc(NS(=O)(=O)c3cccs3)ccc2O[C@H]1CN(C)C	-	.	-	-	.
COc1ccc(NC(=O)c2cc3c(s2)CCC(C)C3)cc1S(=O)(=O)N1CCOCC1 (stereo unspecified)	.	79.0	-	-	51.3
C[C@H]1CCCCO[C@H](CN(C)S(=O)(=O)c2ccc(Cl)cc2)[C@@H](C)CN([C@@H](C)CO)C(=O)c2cc(NS(=O)(=O)c3ccc(Cl)cc3)ccc2O1	-	.	-	83	.
Cc1ccc(-c2ccc([C@H]3[C@@H](CO)N4CCCCN(S(=O)(=O)c5cccc(C)c5)C[C@H]34)cc2)cc1	-	.	.	73	.
COC(=O)c1c(-c2ccc(C)cc2)csc1NC(=O)Cc1ccc(OC)c(OC)c1	.	57	-	.	-
O=C(NCC[C@@H]1CC[C@H](NS(=O)(=O)c2cccc(F)c2)[C@H](CO)O1)C1CCC1	-	.	-	-	.
CCC(=O)NC(=S)Nc1cccc(NC(=O)c2ccc(Cl)cc2Cl)c1	.	-	.	.	-
O=C(Cc1ccc(NC(=O)C2CCN(C(=O)C3CCCCC3)CC2)cc1)Nc1ccc(C(=O)N2CCOCC2)cc1	-	-	-	67.6	-
C[C@@H]1CN([C@H](C)CO)C(=O)Cc2cc(NC(=O)c3ccncc3)ccc2O[C@H]1CN(C)S(=O)(=O)c1ccccc1	-	.	-	-	.
SMILES	EWS-Fli inh	TWEAK-Fn14 inh	LGR2 antag	PAX8 reporter	TROY NFkB inh
COC(=O)c1cccc(NC(=O)Nc2ccc(Cl)c(Cl)c2)c1	-	60	-	.	-
COc1ccc(C2CC(c3cccs3)=NN2C(=O)CCC(=O)O)cc1 (stereo unspecified)	-	-	-	-	-
C[C@@H]1CN([C@@H](C)CO)C(=O)c2cc(NC(=O)CCCN(C)C)ccc2O[C@@H](C)CCCCO[C@@H]1CN(C)S(C)(=O)=O	-	.	-	-	.
COc1ccc(-c2[nH]ncc2-c2ccc3c(c2)OCCO3)c(O)c1	.	78	?	.	61
COc1ccc(NC(=O)C2CCN(S(=O)(=O)c3c(C)nn(C)c3C)CC2)cc1	.	-	-	-	-
Cn1c(SCC(=O)Nc2nc3ccccc3s2)nnc1-c1ccccc1	.	-	.	.	-
O=C(C1CC1)N1C[C@@H]2[C@H](c3ccccc31)[C@@H](CO)N2C(=O)c1cccc(F)c1	-	.	-	-	.
COc1ccc(-c2csc3ncnc(NCCO)c23)cc1	-	72	-	-	-
CC(=O)c1cccc(Nc2cc(C)nc3ccc(C)cc23)c1	-	-	-	-	-
COc1ccc(-c2nc3ccccc3s2)cc1	79	75	80	-	52
CCc1ccc(OCc2nc(-c3ccccn3)no2)c(Br)c1	.	59	.	.	-
COc1ccc(NC(=O)c2cn(-c3ccccc3)nc2-c2ccncc2)cc1	-	-	-	-	-
CC(C)NC(=O)N(C)C[C@H]1Oc2ccc(NC(=O)C3CC3)cc2CC(=O)N([C@H](C)CO)C[C@@H]1C	-	.	-	-	.
C[C@H]1CN([C@@H](C)CO)C(=O)c2cc(Br)cnc2O[C@H]1CN(C)C(=O)c1ccc(F)cc1	-	.	-	-	.
CCOc1ccc2nc(N/C(N)=N/C(=S)Nc3ccc(OC)cc3)nc(C)c2c1	-	-	-	-	-
CCOC(=O)c1ccc(NC(=O)COc2cc3oc(=O)c(CC(C)O)c(C)c3cc2Cl)cc1 (stereo unspecified)	-	-	-	-	-
CC(C)n1cc(/C=N/Nc2ccc(C(=O)O)cc2)c2ccccc21	-	81	-	-	62
COc1ccc(NC(=O)N(C)C[C@H]2OCCCC[C@H](C)Oc3ccc(NS(=O)(=O)c4ccc(C)cc4)cc3C(=O)N([C@H](C)CO)C[C@@H]2C)cc1	-	.	-	-	.
CO[C@@H]1CN(C)C(=O)c2ccc(NC(C)=O)cc2OC[C@@H](C)N(C(=O)Cc2ccccn2)C[C@H]1C	-	.	-	.	.
Cc1ccc(OCc2nc(-c3ccccn3)no2)c(Br)c1	.	85	.	-	-
CC(=O)c1ccc(Nc2nc(-c3sc(C)nc3C)cs2)cc1	66	56	97	-	-
Cc1ccc(OCC(=O)NCCNC(=O)c2ccco2)cc1C	-	52	-	-	-
CC1Oc2ccccc2C=C1/C=N/NC(=O)[C@@H](C)NC(=O)OC(C)(C)C (stereo partly specified)	-	-	-	-	66

Compound activity from PubChem BioAssay.
